BAZ2B inh = inhibitors of human BAZ2B bromodomain; AlphaScreen BAZ2B-H3K14Ac peptide displacement; Potency, µM (titrated, usually from 114 µM), most hits filed as inhibitors; actives 4.4% (n = 360,000); AID 504333; further: nearly all actives have a fitted effect of over 60% in size
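Protein-peptide AlphaScreen: BAZ2B 50 nM, b-H3K14Ac 50 nM, 1x PBS pH 7.4 + 0.01% Tween-20. Preincubation 30 min RT; cpd 30 min RT (top 110 uM); beads 20 min RT, light-protected.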
HP1b binding inh = blocks HP1-beta chromodomain binding to methylated histone tails. P83916. AlphaScreen HP1-beta / biotin-H3K9me3 peptide binding. Potency, µM (top dose mostly 114 µM), usual class: inhibitors. actives 0.56% (n = 390,000). AID 540317; further: nearly all actives have a fitted effect of over 70% in size
Target sequence (P83916 whole entry, looked up): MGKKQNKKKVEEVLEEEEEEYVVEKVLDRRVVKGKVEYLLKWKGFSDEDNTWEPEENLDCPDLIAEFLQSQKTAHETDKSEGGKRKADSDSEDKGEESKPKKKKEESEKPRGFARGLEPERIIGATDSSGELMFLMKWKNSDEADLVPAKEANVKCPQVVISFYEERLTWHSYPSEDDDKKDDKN
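Compound inhibition of the preformed complex between 50 nM HP1-beta and 50 nM biotinylated H3K9me3 peptide was read by AlphaScreen. Buffer was PBS pH 7.4 with 0.01% Tween-20. Incubations ran 30 min at room temperature, with 10 ug/mL donor/acceptor beads.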
ALOX12 inh = ALOX12 (human) lipoxygenase inhibition; P18054; AID 1671190; Potency, µM (doses to about 108 µM), usual class: inhibitors; purified 12hLO, xylenol orange hydroperoxide absorbance; actives 1.1% (n = 580,000)
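Hydroperoxide product was detected by ferrous iron/xylenol orange as the 573 to 405 nm absorbance ratio. Arachidonic acid at 40 uM (final) was turned over for 30 min at room temperature by 150 nM human 12hLO, pH 7.0 Hepes buffer, after 15 min compound preincubation.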
JMJD2A Tudor inh = inhibitors of human JMJD2A Tudor domain; O75164; AlphaScreen JMJD2A-Tudor / H3K4me3 peptide binding; Potency, µM (doses to about 114 µM), most hits filed as inhibitors; actives 4.4% (n = 390,000); further: nearly all actives have a fitted effect of over 50% in size
PLK1 PBD inh = blocks phosphopeptide binding to human PLK1 polo-box domain; actives 2.8% (n = 360,000); AID 720504; P53350; Plk1 PBD binding of FITC phosphopeptide, fluorescence polarization; Potency, µM, usual class: inhibitors; further: series mostly up to about 57 µM; nearly all actives have a fitted effect of over 65% in size
G9a inh = G9a (human) methyltransferase inhibition; Q96KQ7; G9a H3K9 monomethylation, AlphaScreen, 2 h; Potency, µM (doses to about 102 µM), usual class: inhibitors; actives 8.8% (n = 350,000); further: nearly all actives have a fitted effect of over 75% in size
Target sequence (Q96KQ7 913-1193 limits assumed): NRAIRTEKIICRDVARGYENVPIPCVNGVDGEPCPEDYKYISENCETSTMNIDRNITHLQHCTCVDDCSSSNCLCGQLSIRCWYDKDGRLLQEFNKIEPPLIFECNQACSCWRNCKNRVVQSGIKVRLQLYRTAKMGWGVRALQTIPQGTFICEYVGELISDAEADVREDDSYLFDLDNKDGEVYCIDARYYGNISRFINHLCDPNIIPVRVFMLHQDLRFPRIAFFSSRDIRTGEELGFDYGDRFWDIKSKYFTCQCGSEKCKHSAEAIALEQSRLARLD
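Readings reflect AlphaScreen signal from monomethyl-H3K9 antibody detection. HMT at 20 nM; substrate b-H3K9 500 nM; cofactor SAM 20 uM; 2 h RT reaction; compounds tested as titrations in qHTS with 15 min preincubation.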
Each line names hits and unclear results; the compound was inactive in the other large screens. Compounds with a hit are over-represented: about 9% of the library has one in this group of screens. The call rests on the fitted dose curve; in most records, active means well fitted curve in the direction sought with a large enough effect; inconclusive means small, poorly fitted or top-dose-only effect, or another doubt; inactive means no such curve, though single readings can be large; an effect the other way counts as inactive or inconclusive.

CCCCn1c(=N)n(CC(=O)c2ccco2)c2ccccc21	none
C=C(C)CCOC(=O)C(CC(=O)O)NCc1ccco1 (stereo not given)	BAZ2B inh 35µM, JMJD2A Tudor inh 35µM, PLK1 PBD inh inconclusive, G9a inh 11µM
Cc1ccc(NC(=O)CN2C(=O)CCc3ccccc32)cc1C	BAZ2B inh 79µM, JMJD2A Tudor inh inconclusive (no result: PLK1 PBD inh)
CCn1cc(C(=O)NCCc2ccc(Cl)cc2)c(=O)c2cc(S(=O)(=O)N(C)C3CCCCC3)ccc21	ALOX12 inh inconclusive (no result: BAZ2B inh, PLK1 PBD inh)
O=C(Nc1cccc(S(=O)(=O)NC2=NCCC2)c1)c1ccccc1F	none (no result: BAZ2B inh, G9a inh)
O=C(CN1C(=O)c2cccc3cccc1c23)Nc1ccccc1C(=O)NCc1ccco1	none (no result: BAZ2B inh, G9a inh)
CCOc1ccc(NCc2cc3cc(OC)ccc3[nH]c2=O)cc1	JMJD2A Tudor inh inconclusive, G9a inh inconclusive
C/C(=N\NC(=S)Nc1ccc(F)cc1)C1CC1	ALOX12 inh inconclusive, JMJD2A Tudor inh 28.2µM, G9a inh inconclusive
N#CC1=C(N)Oc2cc(O)ccc2C1c1cccs1 (stereo not given)	ALOX12 inh inconclusive, G9a inh 56µM
Oc1c(C=Nc2ccc(Cl)cn2)sc2ccccc12	none
NC(=O)CCC(C(=O)O)N1C(=O)c2ccc(O)cc2C1=O (stereo not given)	PLK1 PBD inh inconclusive
COc1ccc(C(=O)NC(=S)Nc2cccnc2)cc1OC	G9a inh 50µM
O=C(c1ccc2c3n(nc2c1)-c1ccc(Cl)cc1CO3)N1CCCCC1	none
Cc1cc(Sc2nc(NC(C)(C)C)nc(N3CCOCC3)n2)nc(Cl)n1	none
C=CCc1c(C)nc(SC(C)C)[nH]c1=O	none
Cc1c(C(=O)NCc2ccc(Cl)cc2)sc2nc3n(c(=O)c12)CCCC3	G9a inh 11.2µM (no result: PLK1 PBD inh)
O=C(CSc1nnc(-c2cnccn2)n1Cc1ccco1)c1ccc(Cl)cc1	G9a inh inconclusive
Cc1ccc(-c2cc(-c3n[nH]c(=S)o3)c3ccccc3n2)cc1	BAZ2B inh inconclusive, ALOX12 inh 2.2µM, JMJD2A Tudor inh inconclusive, PLK1 PBD inh 27µM, G9a inh inconclusive
C#CCOCCOCCOCCNc1nc(N2CCN(C(=O)CCCCCCCCCCNC(=O)[C@H](CCCCN)n3cc(C)nn3)CC2)nc(N2CCN(C(=O)CCCCCCCCCCNC(=O)[C@@H]([C@H](C)O)n3cc(C)nn3)CC2)n1	JMJD2A Tudor inh 56.2µM (no result: ALOX12 inh)
CC(C)(C)c1ccc(-c2nnc3sc(-c4ccncc4)nn23)cc1	PLK1 PBD inh inconclusive, G9a inh 2.5µM
CCNc1ccc(Br)cc(C(=O)/C=C/c2ccc(Cl)cc2)c1=O	BAZ2B inh 10µM, JMJD2A Tudor inh 45µM, PLK1 PBD inh inconclusive, G9a inh 10µM (no result: ALOX12 inh)
COc1ccc(OC)c(CN2CCC(C(=O)N3CCN(c4ccccc4F)CC3)CC2)c1	BAZ2B inh inconclusive, HP1b binding inh inconclusive, ALOX12 inh inconclusive, JMJD2A Tudor inh 1.41µM, G9a inh 10µM
O=C(COC(=O)CNC(=O)c1ccco1)Nc1ccccc1OC(F)F	none
COc1ccc(-n2cccc2/C=C/[N+](=O)[O-])cc1	BAZ2B inh 35µM, HP1b binding inh 45µM, ALOX12 inh inconclusive, JMJD2A Tudor inh 45µM, PLK1 PBD inh 27µM, G9a inh 40µM
CCOc1ccc(Nc2cc(C)nc3nc(C)nn23)cc1	G9a inh 89µM
CCCCSc1nc(C(=O)O)cc(=O)[nH]1	JMJD2A Tudor inh 39.8µM, G9a inh 39.8µM
Cc1cccc(N/N=C/c2ccc(C)s2)c1	BAZ2B inh inconclusive, JMJD2A Tudor inh inconclusive, G9a inh inconclusive
Cn1cc(CN2CCC(C(=O)NC(c3ccc(F)cc3)c3ccc4ccccc4n3)CC2)c2ccccc21 (stereo not given)	ALOX12 inh 44.7µM (no result: BAZ2B inh, HP1b binding inh, JMJD2A Tudor inh, G9a inh)
CCN1CCN(CC(=O)N2CCCC(C(=O)c3ccc(Oc4ccccc4)cc3)C2)CC1 (stereo not given)	BAZ2B inh 50.1µM, G9a inh 35.5µM

Compound activity from PubChem.
